This note sets out measurements from PubChem BioAssay AID1508600 (Functional Genomics Laboratory (NCATS/FGL), 2020).

In all, about 53,000 sequences went through this assay and about 3,700 (7%) were called active. The entries come from a sample that favours actives as a whole. Unmarked numbers belong to inactive results.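 How the source made its calls: active means gene knockdowns whose robust z-score for IL-1 alpha signal is at least 2 or at most -2, so actives lie on both sides; inactive means the rest.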

This assay can be described thus: Components of the Cytosolic LPS Sensing Pathway: Gene Identification via Genome-wide siRNA Screen.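 Further: robust z of the log signal after scaling to non-targeting control siRNA wells of the plate.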 As to conditions: RAW264.7 macrophages, IL-1a HTRF, actives lie on both sides, screened at 100 nM (by protocol), cells primed 5 h with Pam3CSK4 first. The gist of the method:
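RAW264.7; siRNA 100 nM final, RNAiMAX, 48h 37 degrees C; Pam3CSK4 5 h; LipidA + TransIT-TKO 24 h; IL-1a HTRF; CellTiter-Glo viability; robust z vs negative-control median.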
Turning to GGCACAAGAAAUUUGAUGATT against Gpc6, the z-score was -1.91.
The same measure for UUUAAGGAUCUCGUGCGAATT against Olfr809: -0.12; for GGUCCUAUGGAUUAAUGCUTT against Ccn4: 3.46 (active); for GACAAGCAAUAAAGAAAGATT against Lce1l: -1.45.
Take GCGCCUUAACCAAGAAGUUTT against Cox18: the z-score was 2.84 (active).
In the case of GGCGAUCUUUGGAAUUAGATT against Ing3, the z-score was 0.209.
For CCCAACAAGAGUAUCUAUGTT against Foxh1, the z-score is -0.125.
Consider GGUGAGGAGGAAAUCCUGCTT against Rdh10, for which the z-score was -1.21.
For GCAACGUGGUCAUCAAUCUTT against Ndufa9, the z-score is -0.743.
With CCAUCCCAUAUGUUCCGGUTT against Ptms the figure was 0.94; with GUAGUUGUUCUGAGAAAUCTT against Krtap19-2, -0.49; with GGUGAUAAUUAAUGUCUUGTT against Naip1, 2.08 (active).
With GGCGAAAACGGUAAAGCCUTT against H1f4 the figure was 0.448; with ACUUCACGAUGGAAAAAUUTT against Gm9732, -1.63; with CCUUAUGUCCCUAAGGCUATT against Mbd3, -0.109.
Take CCAUGUUUUUAUAGCUCUUTT against Sidt2: the z-score is 1.49.
With GCUGUGUCACUACUUCGAUTT against Rpp40, the z-score was 1.32.
Regarding GCCGCAUCCACACAUCUCUTT against Daam2, the z-score was 0.465.
For GCCUAUGCUCAACUUCUCGTT against Thap4, the z-score is -3.31 (active).
On to GCACUGAGCUUGACAAAGATT against Upp2, for which the z-score is -0.174.
GGACUUUUCUUUUGGAAGGTT against Nbl1: the z-score is -0.08.
On to GGCACAUAUGAGGACUACCTT against Myl6b, for which the z-score was 0.786.
“GGGUGAGCAGUACAUUCAATT against Plekhg6”: the z-score was 2.73 (active).
As for GCACAUGCAUGGCUCUAAGTT against Hinfp, the z-score was 0.779.
On to “GAGAAAGAUAAUUACCUGGTT against Tnfrsf22”, for which the z-score was 0.552.
Regarding GCAAUGCUCUAAUCCACUCTT against Npas4, the z-score was 0.654.
In the case of “GGUCAUACUCUAAUCGGACTT against Ctss”, the z-score was 0.672.
On to GGUACCUGAGUCCAUCUCATT against Sntb1, for which the z-score is -0.219.
For GGAUGAGAUCAACUUCCUCTT against Krt7, the z-score is -0.6.
Regarding GGCAAAACAUGCUUGGACCTT against Zfp687, the z-score was 2.31 (active).
Turning to GGAAGACUUGAGAAAUCACTT against Coro1c, the z-score is 1.24.
For CGGGCUGAAUGUGUUUGUGTT against Slc10a4, the z-score is 2.62 (active).
Consider GGCGAUAGACGAGUAUCAGTT against Aida, for which the z-score is 0.41.
Consider GGCACAAGCAGGAGAUAAATT against Serpinb2, for which the z-score is 2.05 (active).
On to GGAACAAACCAAGUUCACATT against Kcnip2, for which the z-score was -0.66.
On to GGAUGUCAAGGACACAGUATT against Olfr73, for which the z-score is -1.04.
GGAGAAGUCUUCAUUUGAATT against Tubgcp2: the z-score was -0.331.
For the sequence GGUGGAGAUCAAACCAGAGTT against Rps15, the z-score is 1.4.
With GCAAAUGGUGCAUACGUGATT against Slc35d1, the z-score is 0.211.
For “CCUAGGGACAUUGGUUAUUTT against Sema4f”, the z-score was 2.16 (active).
In the case of GAUCCUGCAUCUUUAGUGUTT against Ascl1, the z-score was -0.0831.
The same measure for GGCGACAAAAAGGCUAAGCTT against Khnyn: 0.437; for GGAAGACAAUGGUGUGAAATT against Pgm3: -0.74.
As for “CCCUGUGACUCCAAAAUGATT against Dbh”, the z-score was -1.01.
For the sequence “GGUCAUGGAUGUGCACGAUTT against Krt14”, the z-score is -2.21 (active).
Turning to GGUGCUCCUAUCCUGUUCATT against Lhfp, the z-score was -0.331.
Turning to CCUGAUGCACUACUCGUCUTT against Dmbx1, the z-score is -0.131.
Regarding GCCCUAUAUAUCAUUCUAGTT against Rhoa, the z-score is 1.12.
With GAACAUCAUCUCACACUCATT against Olfr874 the figure was -0.000467; with GCCAAGACAUCAGAAGGAUTT against Nrxn1, 0.202; with GGCUGUGACUAUGUUGUGCTT against Top3b, -2.15 (active).
Consider GCCCAGUUUGUCACAAAGCTT against Sorl1, for which the z-score is -0.276.
With GGAUCCUCGGACUAAAAGUTT against Pnma1 the figure was -0.228; with GCCCUUUGACAAUUUGUUUTT against Stra6l, -0.661; with CCUGAAAAGCUAUUGGGUATT against Baat, -0.196.
Consider GGACAAAAUUGAACACAAGTT against Pogz, for which the z-score was 2.86 (active).
Take GGUUUCAAACUCUUGUAAUTT against Pgrmc1: the z-score was -0.139.
Take GGAAUUGGAUGUGAGCAACTT against Vasn: the z-score is 0.586.
As for GGCCUACGAAGUGCAAAGATT against Sipa1l3, the z-score was -0.667.
Turning to GGCUCAUUGGACAUAUAUGTT against Casp8ap2, the z-score was -1.77.
The same measure for GGCAGGACACCAUAUGGUUTT against Tedc1: -2.16 (active).
In the case of CGUGUUUGAUCACUACUCUTT against Tnfaip8l2, the z-score is -0.593.
With UAAAUACUUACCAGCUGGATT against Olfr1306, the z-score is 1.06.
Regarding CCGUGAUCUUAAACCCUCUTT against Mapk7, the z-score was -0.988.
For GGUACUACUGUGGCUAAGCTT against 1700120K04Rik, the z-score was 2.71 (active).
As to GGAAUAUGUGCAGAAGCUGTT against Fgd2, the z-score is -1.2.
As for GCACCAUUUUAAGAUCUGCTT against Prr13, the z-score is 0.238.
On to GGCCACAAAGACUCUGUGATT against Aamp, for which the z-score was -2.25 (active).
